Source: PubChem BioAssay
The source made the active and inactive calls.

Legend:
[1] = tested on: PRMT1 (protein arginine N-methyltransferase 1); test: small molecules binding arginine methyltransferase PRMT1 – biochemical, small-molecule microarray, 635 nm fluorescence, primary screen (AID 1088); settings: higher = more signal;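 note: binding of Prmt1 protein to compounds spotted on small-molecule microarray slides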
[2] = growth effects on S. cerevisiae YJM789 – YJM789 clinical isolate, OD600, 24 h, basal, primary screen (AID 1089); settings: higher = more signal, called active from +8 up or from −8 down;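 note: growth of clinical yeast isolate S. cerevisiae YJM 789 seeded 1000 cells per well; test concentration not given here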
[3] = S. pombe growth modifiers, basal conditions – strain 972, OD600, 24 h, no modulator, primary screen (AID 1090);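 note: basal condition with compound alone and no growth modifier present; test concentration not given here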; settings: S. pombe 972 growth, higher = more signal, called active from +8 up or from −8 down
[4] = budding yeast growth modifiers under rapamycin – strain BY4716, OD600, 96 h, primary screen (AID 1091); note: test concentration not given here; settings: S. cerevisiae BY4716 + rapamycin, higher = more signal, called active from +8 up or from −8 down
[5] = target: Torsin-1A-interacting protein 2 (Homo sapiens) (UniProt Q8NFQ8); test: small molecules binding lysate-expressed LULL1 – cell lysate, human LULL1 lysate, 635/667 nm fluorescence, primary screen (AID 1092); settings: small-molecule microarray, hLULL1 lysate binding, 635 nm fluorescence; higher = more signal;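 note: probe is lysate of COS7 cells overexpressing human LULL1; score merges per-feature 667 nm fluorescence with signal-to-noise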
Sequence of Torsin-1A-interacting protein 2 (Homo sapiens) (Q8NFQ8 whole entry, looked up): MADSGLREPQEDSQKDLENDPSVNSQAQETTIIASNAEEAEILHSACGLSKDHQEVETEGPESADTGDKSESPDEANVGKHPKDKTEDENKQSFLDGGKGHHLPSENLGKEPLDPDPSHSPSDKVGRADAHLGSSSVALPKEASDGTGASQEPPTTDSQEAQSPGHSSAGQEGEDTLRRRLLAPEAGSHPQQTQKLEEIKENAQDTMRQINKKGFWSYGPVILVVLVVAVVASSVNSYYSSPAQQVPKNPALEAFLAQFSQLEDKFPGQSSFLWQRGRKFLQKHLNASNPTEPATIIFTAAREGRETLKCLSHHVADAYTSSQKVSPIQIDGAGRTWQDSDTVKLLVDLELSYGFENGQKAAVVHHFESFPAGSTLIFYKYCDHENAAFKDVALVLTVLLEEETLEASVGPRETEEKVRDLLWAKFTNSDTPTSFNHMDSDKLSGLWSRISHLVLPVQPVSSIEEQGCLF

[6] = optical density change of DRC41 E. coli – strain DRC41, OD650, 24 h, E. coli filamentation project, primary screen (AID 1093);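 note: MC1000 strain lacking acrAB efflux and sulA so SOS filamentation is blocked; test concentration not given here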; settings: E. coli DRC41 growth, higher = more signal, called active from +8 up or from −8 down
[7] = probe aLefty2 binding to arrayed compounds – biochemical, biotinylated probe, 635/667 nm fluorescence, primary screen (AID 1094); settings: small-molecule microarray, higher = more signal;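 note: score merges spot fluorescence near 667 nm with spot signal-to-noise ratio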
[8] = tested on: Noggin (protein binding on small-molecule microarray); test: small molecules binding Noggin protein – biochemical, 635/667 nm fluorescence, primary screen (AID 1095); settings: 635 nm fluorescence, higher = more signal;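 note: score merges 667 nm feature fluorescence with signal to noise over triplicate slides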
[9] = target: Neurogenic locus notch homolog protein 3 (Homo sapiens) (UniProt Q9UM47); test: small molecules binding NOTCH3 protein – biochemical, 635/667 nm fluorescence, primary screen (AID 1096); settings: small-molecule microarray, 635 nm fluorescence, higher = more signal
Sequence of Neurogenic locus notch homolog protein 3 (Homo sapiens) (Q9UM47 whole entry, looked up): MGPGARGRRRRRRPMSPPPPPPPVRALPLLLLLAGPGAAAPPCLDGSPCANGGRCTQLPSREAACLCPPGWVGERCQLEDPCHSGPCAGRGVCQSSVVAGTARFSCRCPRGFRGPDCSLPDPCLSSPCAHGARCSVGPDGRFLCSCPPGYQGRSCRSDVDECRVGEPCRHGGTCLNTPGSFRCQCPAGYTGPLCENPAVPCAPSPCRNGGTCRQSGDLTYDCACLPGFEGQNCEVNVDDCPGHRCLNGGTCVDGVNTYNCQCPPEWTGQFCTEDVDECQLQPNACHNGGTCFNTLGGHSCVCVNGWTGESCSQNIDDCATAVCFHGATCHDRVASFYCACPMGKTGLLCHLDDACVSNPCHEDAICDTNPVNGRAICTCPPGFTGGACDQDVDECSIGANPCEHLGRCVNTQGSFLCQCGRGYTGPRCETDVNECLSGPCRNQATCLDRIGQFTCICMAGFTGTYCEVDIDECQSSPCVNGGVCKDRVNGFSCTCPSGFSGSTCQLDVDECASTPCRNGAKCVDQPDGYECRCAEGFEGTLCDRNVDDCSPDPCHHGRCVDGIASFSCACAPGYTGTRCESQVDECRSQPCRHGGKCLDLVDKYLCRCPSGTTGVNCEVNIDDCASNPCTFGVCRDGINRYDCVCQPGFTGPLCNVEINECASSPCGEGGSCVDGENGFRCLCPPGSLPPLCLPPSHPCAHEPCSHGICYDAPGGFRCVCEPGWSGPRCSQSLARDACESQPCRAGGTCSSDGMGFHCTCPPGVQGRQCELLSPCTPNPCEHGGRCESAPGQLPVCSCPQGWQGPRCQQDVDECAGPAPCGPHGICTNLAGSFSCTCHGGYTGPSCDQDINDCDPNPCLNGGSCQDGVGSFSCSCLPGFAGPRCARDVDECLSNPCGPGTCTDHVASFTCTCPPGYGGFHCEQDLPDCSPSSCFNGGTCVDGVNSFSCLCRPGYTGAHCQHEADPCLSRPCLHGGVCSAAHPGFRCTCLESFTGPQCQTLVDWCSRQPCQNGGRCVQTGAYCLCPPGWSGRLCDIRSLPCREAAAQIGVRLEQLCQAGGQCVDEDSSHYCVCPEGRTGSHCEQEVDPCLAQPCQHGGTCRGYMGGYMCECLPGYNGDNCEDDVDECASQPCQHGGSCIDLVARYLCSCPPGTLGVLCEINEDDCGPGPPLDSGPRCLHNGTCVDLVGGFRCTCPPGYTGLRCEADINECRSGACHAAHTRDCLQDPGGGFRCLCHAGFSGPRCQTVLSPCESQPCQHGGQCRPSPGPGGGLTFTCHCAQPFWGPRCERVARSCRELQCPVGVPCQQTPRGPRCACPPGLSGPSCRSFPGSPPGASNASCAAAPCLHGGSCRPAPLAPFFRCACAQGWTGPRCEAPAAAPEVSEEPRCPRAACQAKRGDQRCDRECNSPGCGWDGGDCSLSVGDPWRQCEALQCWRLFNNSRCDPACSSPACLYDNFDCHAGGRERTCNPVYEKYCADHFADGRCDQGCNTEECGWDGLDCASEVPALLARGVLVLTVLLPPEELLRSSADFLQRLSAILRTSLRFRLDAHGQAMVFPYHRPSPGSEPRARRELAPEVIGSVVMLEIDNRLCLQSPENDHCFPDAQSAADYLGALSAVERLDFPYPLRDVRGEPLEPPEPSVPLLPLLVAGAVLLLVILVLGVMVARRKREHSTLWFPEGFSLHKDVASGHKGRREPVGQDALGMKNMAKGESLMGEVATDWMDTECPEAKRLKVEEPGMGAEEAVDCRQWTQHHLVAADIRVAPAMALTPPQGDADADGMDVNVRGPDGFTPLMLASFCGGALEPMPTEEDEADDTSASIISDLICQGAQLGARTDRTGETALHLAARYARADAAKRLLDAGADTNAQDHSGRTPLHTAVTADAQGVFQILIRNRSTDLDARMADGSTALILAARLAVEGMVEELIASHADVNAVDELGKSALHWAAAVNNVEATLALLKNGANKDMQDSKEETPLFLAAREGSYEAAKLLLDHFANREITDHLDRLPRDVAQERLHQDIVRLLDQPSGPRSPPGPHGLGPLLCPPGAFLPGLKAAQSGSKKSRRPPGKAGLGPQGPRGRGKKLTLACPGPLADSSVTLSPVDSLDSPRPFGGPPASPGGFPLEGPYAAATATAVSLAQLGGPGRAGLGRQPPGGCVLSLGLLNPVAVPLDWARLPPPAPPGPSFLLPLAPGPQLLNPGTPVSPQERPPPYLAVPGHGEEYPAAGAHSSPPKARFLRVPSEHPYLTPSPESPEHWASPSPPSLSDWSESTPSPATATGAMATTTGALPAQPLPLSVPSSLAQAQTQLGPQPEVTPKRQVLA

[10] = probe aEGFR binding to arrayed compounds – biochemical, biotinylated probe, 635/667 nm fluorescence, primary screen (AID 1097); settings: small-molecule microarray, higher = more signal;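 note: probe is a biotinylated anti-EGFR antibody binding compounds printed on slides; score combines fluorescence near 667 nm and signal to noise of each spot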
[11] = tested on: Plasmodium falciparum Sir2 (PF13_0152, Sir2A); test: Plasmodium falciparum Sir2A binding compounds – biochemical, small-molecule microarray, 635 nm fluorescence, primary screen (AID 1098); settings: fluorescence 635 nm, higher = more signal;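 note: score merges spot fluorescence intensity with its signal-to-noise ratio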
[12] = probe aDKK1 binding to arrayed compounds – biochemical, biotinylated probe, 635/667 nm fluorescence, primary screen (AID 1099); settings: small-molecule microarray, higher = more signal;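 note: score merges 667nm spot fluorescence with signal to noise across triplicate slides; reference of the scale not given here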
[13] = probe aCHRDL2 binding to arrayed compounds – biochemical, biotinylated probe, 635/667 nm fluorescence, primary screen (AID 1100); settings: small-molecule microarray, higher = more signal
[14] = change in splice reporter luminescence, either direction, cell-based, HEK293, spliceosome inhibition project, primary screen (AID 1101); settings: HEK293 splicing luciferase reporter, 24 h, higher = more signal, called active from +8 up or from −8 down;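 note: HEK293 cells carrying a splicing-competent luciferase reporter gene; test concentration not given here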
[15] = target: Fibroblast growth factor 10 (Homo sapiens) (UniProt O15520); test: compounds binding fibroblast growth factor 10 – biochemical, small-molecule microarray, 635 nm fluorescence, primary screen (AID 1102); settings: FGF10 binding, fluorescence 635 nm, higher = more signal
Sequence of Fibroblast growth factor 10 (Homo sapiens) (O15520 whole entry, looked up): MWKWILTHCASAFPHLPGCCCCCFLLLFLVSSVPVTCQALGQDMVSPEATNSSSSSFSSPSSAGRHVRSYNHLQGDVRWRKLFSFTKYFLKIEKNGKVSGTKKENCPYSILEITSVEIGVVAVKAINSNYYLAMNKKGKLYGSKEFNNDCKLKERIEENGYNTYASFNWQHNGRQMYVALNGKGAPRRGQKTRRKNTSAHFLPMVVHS

[16] = tested on: glycogen synthase kinase-3 (GSK3A per assay name; protocol says GSK3B); test: compounds binding glycogen synthase kinase-3 – biochemical, small-molecule microarray, 635 nm fluorescence, GSK3A, primary screen (AID 1103); settings: fluorescence 635 nm, higher = more signal; note: the record names both GSK3A and GSK3B
[17] = target: Epidermal growth factor receptor (Homo sapiens) (UniProt P00533); test: compounds binding epidermal growth factor receptor – biochemical, small-molecule microarray, 635 nm fluorescence, primary screen (AID 1104); settings: EGFR binding, higher = more signal;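 note: score merges 667 nm emission intensity with spot signal to noise over triplicate slides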
Sequence of Epidermal growth factor receptor (Homo sapiens) (P00533 whole entry, looked up): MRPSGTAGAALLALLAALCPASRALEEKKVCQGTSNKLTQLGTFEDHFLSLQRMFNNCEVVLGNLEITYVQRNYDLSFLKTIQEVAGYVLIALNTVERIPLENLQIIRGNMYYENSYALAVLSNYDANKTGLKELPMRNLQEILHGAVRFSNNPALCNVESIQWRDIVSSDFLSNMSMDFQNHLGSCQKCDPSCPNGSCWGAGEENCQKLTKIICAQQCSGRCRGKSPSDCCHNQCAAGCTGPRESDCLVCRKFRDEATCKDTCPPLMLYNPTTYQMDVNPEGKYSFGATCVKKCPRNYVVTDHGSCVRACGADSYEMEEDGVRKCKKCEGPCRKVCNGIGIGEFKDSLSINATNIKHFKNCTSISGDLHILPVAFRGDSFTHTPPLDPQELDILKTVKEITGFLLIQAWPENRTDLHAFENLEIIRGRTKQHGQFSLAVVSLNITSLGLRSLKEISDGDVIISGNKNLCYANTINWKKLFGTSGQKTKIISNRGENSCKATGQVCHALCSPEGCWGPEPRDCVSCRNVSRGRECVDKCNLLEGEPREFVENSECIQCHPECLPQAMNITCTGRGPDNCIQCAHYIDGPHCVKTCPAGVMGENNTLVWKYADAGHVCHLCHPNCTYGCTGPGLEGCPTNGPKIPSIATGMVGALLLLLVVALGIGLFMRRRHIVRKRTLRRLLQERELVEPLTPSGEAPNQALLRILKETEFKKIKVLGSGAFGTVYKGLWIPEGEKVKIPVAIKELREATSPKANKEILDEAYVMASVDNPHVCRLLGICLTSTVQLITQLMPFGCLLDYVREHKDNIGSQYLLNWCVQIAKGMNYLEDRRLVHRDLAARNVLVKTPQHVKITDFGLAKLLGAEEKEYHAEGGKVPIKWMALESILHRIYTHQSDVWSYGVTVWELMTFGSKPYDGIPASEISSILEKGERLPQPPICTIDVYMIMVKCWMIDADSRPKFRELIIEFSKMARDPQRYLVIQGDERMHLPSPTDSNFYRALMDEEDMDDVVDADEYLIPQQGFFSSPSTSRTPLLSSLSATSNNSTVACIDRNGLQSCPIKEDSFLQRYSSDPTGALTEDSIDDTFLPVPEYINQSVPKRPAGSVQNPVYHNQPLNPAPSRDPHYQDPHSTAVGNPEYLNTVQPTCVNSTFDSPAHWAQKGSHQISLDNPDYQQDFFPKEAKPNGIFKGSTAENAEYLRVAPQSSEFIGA

[18] = target: Follistatin-related protein 3 (Homo sapiens) (UniProt O95633); test: compounds binding follistatin-related protein 3 – biochemical, small-molecule microarray, 635 nm fluorescence, primary screen (AID 1105); settings: FSTL3 binding, higher = more signal;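 note: score merges emission near 667 nm and signal to noise per printed spot across three slides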
Sequence of Follistatin-related protein 3 (Homo sapiens) (O95633 whole entry, looked up): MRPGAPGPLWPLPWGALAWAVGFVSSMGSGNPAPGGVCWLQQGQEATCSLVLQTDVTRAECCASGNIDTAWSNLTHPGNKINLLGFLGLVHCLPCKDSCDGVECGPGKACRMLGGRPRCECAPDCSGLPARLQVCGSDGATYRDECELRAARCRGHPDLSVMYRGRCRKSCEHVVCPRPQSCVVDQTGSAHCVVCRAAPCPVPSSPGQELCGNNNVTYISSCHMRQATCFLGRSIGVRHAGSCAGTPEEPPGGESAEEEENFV

[19] = target: Dickkopf-related protein 1 (Homo sapiens) (UniProt O94907); test: small molecules binding DKK1 protein – biochemical, small-molecule microarray, 635 nm fluorescence scan, primary screen (AID 1106); settings: higher = more signal;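 note: score merges emission near 667 nm with signal to noise over three replicate slides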
Sequence of Dickkopf-related protein 1 (Homo sapiens) (O94907 whole entry, looked up): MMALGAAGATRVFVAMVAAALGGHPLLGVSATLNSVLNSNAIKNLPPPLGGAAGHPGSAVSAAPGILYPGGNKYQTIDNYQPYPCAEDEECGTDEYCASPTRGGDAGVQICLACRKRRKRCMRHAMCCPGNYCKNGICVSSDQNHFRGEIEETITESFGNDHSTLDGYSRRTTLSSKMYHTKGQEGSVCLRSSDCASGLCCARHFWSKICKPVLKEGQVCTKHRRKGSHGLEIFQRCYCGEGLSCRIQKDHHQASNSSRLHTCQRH

[20] = tested on: Inhibin beta A chain (activin A); test: small molecules binding activin A – biochemical, small-molecule microarray, 635 nm fluorescence scan, primary screen (AID 1107); settings: INHBA, higher = more signal;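 note: mouse activin A protein probed at 4.33 µg/mL on printed slides; score merges bound-protein fluorescence near 667 nm with spot signal-to-noise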

| SMILES | composite z-score [1] | z-score [2] | z-score [3] | z-score [4] | composite z-score [5] | z-score [6] | composite z-score [7] | composite z-score [8] | composite z-score [9] | composite z-score [10] | composite z-score [11] | composite z-score [12] | composite z-score [13] | z-score [14] | composite z-score [15] | composite z-score [16] | composite z-score [17] | composite z-score [18] | composite z-score [19] | composite z-score [20] |
| --- | --- | --- | --- | --- | --- | --- | --- | --- | --- | --- | --- | --- | --- | --- | --- | --- | --- | --- | --- | --- |
| C=CCOC(=O)[C@@H]1[C@H]2C(=O)O[C@H](c3ccccc3)[C@H](c3ccccc3)N2[C@H](c2ccc(OCCOC(=O)[C@H]3C[C@H]4C(=O)N[C@@H](CCCCN(C)C)C(=O)N4[C@H]3c3cccc(OCCO)c3)cc2)[C@@]12C(=O)Nc1ccccc12 | 0.831 | -0.292 (inactive) | 1.12 (inactive) | 0.171 (inactive) | 0.729 | -0.0426 (inactive) | 0.0897 | 0.221 | -0.414 | -0.0039 | 0.938 | 0.342 | 0.707 | 0.0554 (inactive) | -0.515 | 0.602 | -0.632 | -0.335 | -0.679 | 0.0981 |
| [N-]=[N+]=NCc1ccccc1[C@H]1OC(c2ccc(OCCCO)cc2)=N[C@@]1(CCS(=O)(=O)c1ccccc1)C(=O)O | 0.0361 | -0.791 (inactive) | -0.155 (inactive) | -0.814 (inactive) | 3.11 | 0.32 (inactive) | 0.021 | -0.482 | 0.253 | -0.067 | 0.94 | 0.224 | 0.906 | 0.436 (inactive) | 0.283 | 0.0448 | -0.371 | -0.0142 | -0.697 | 0.839 |
| C=C(CCCC)/C(=C/C[C@@H](OC(C)=O)c1cccc(OCCO)c1)c1cc(C(=O)OC)ccc1OC | 1.57 | -0.397 (inactive) | 0.86 (inactive) | -0.709 (inactive) | 0.709 | 0.236 (inactive) | -0.0524 | 0.656 | 0.0716 | -0.0698 | 1.31 | -0.113 | 0.0282 | -0.509 (inactive) | -0.004 | -0.657 | -0.347 | 0.212 | -0.08 | 0.863 |
| C=C(CCCC)C(=O)CC[C@H](OC(=O)c1ccccc1-c1ccccc1C(=O)O)c1cccc(OCCO)c1 | 0.317 | -0.0349 (inactive) | -0.386 (inactive) | -0.678 (inactive) | 1 | 0.171 (inactive) | -0.186 | 0.135 | -0.186 | -0.221 | 0.642 | -0.399 | -0.454 | -0.289 (inactive) | -0.282 | -0.121 | -0.988 | -0.578 | 0.0668 | 1.33 |
| C=C(CCCC)C(=O)CC[C@@H](OC(C)=O)c1ccc(OCCO)cc1 | 1.01 | -1.58 (inactive) | -2.48 (inactive) | -0.679 (inactive) | 0.742 | 0.44 (inactive) | -0.178 | 1.53 | 1.13 | -0.216 | 0.476 | -0.276 | -0.169 | 3.03 (inactive) | 1.48 | -0.198 | -0.678 | 0.824 | 0.268 | 0.204 |
| C=C(COC)C(=O)CC[C@@H](OC(=O)c1ccccc1-c1ccccc1C(=O)O)c1ccccc1OCCO | 1.37 | -1.4 (inactive) | -1.95 (inactive) | -1.12 (inactive) | -0.225 | -0.434 (inactive) | -0.122 | 0.641 | 0.586 | -0.184 | 0.664 | -0.0934 | 0.0182 | -0.14 (inactive) | 1.65 | 0.293 | -0.0099 | 0.474 | 0.902 | 1.34 |
| COC(=O)C(CC#Cc1ccc2c(c1)[C@]1(C(=O)N2)[C@H](C(=O)N2CCN(c3ncccn3)CC2)[C@H]2C(=O)O[C@H](c3ccccc3)[C@H](c3ccccc3)N2[C@@H]1c1ccc(O)cc1)C(=O)OC | 1.53 | 1.04 (inactive) | 1.1 (inactive) | 0.183 (inactive) | 3.25 | -0.333 (inactive) | 0.759 | 1.73 | 1.01 | 1.05 | 1.57 | 2.26 | 1.34 | -0.0485 (inactive) | 1.09 | 1.37 | 1.18 | 1.47 | 0.856 | 1.59 |
| COC(=O)Cn1c(C(=O)N(C)C)cc2c1C[C@H]1CN(C(=O)c3ccccc3)[C@@](Cc3ccccc3)(C(=O)OC)[C@@H]21 | -0.858 | -0.561 (inactive) | -0.103 (inactive) | -0.207 (inactive) | 1.36 | -0.537 (inactive) | 0.0022 | 0.449 | 0.0571 | 0.25 | 0.272 | 0.605 | 0.686 | -0.332 (inactive) | -0.482 | -1.25 | 0.183 | -0.326 | -0.578 | 0.865 |
| COc1c(C)cc(-c2cc3c(c(CCc4ccccc4)n2)[Si](C(C)C)(C(C)C)O[C@H]3c2ccccc2)cc1C | -0.848 | 0.864 (inactive) | 0.307 (inactive) | 33.1 (active) | 0.0198 | -0.899 (inactive) | -0.0519 | 0.108 | 0.24 | -0.162 | 0.994 | -0.137 | -0.169 | -1.48 (inactive) | -0.168 | -0.914 | -0.275 | -0.257 | -0.204 | -0.0185 |
| COc1c(C)cc(-c2nc(-c3ccccc3)c3c(c2C)CO[Si]3(C(C)C)C(C)C)cc1C | 0.114 | 0.687 (inactive) | 0.104 (inactive) | -0.191 (inactive) | 0.254 | -1.59 (inactive) | 0.074 | 0.323 | 0.566 | -0.0068 | -0.186 | -0.141 | 0.0757 | -0.394 (inactive) | 0.295 | 0.324 | 0.387 | 0.338 | 0.305 | 0.698 |
